High-throughput results as filed in PubChem BioAssay.
In the library only some 8.9% were active in any assay of this set; here they are far more common.
MCF10A rereplic – inducers of DNA re-replication in MCF 10A breast cells; MCF 10A DNA re-replication, Hoechst nuclear intensity, 48 h; Potency, µM (top dose mostly 46.1 µM), without a hit: at the highest dose activity, positive = re-replication, most hits filed as activators; 350,000 compounds, 2.9% hits; AID 624296; further: potency means the concentration at half of the fitted maximal effect; % of control where 0% means no effect; nearly all actives have a fitted effect of over 50% in size
DRD3 agonist – D3 dopamine receptor (human) agonism | P35462 | 410,000 compounds, 0.58% hits | D3R DiscoveRx beta-arrestin cells, luminescence, 90 min | max activation, %; in the data active means max activation above about 30%; further: 0% is about no effect
Target sequence (P35462 whole entry, looked up): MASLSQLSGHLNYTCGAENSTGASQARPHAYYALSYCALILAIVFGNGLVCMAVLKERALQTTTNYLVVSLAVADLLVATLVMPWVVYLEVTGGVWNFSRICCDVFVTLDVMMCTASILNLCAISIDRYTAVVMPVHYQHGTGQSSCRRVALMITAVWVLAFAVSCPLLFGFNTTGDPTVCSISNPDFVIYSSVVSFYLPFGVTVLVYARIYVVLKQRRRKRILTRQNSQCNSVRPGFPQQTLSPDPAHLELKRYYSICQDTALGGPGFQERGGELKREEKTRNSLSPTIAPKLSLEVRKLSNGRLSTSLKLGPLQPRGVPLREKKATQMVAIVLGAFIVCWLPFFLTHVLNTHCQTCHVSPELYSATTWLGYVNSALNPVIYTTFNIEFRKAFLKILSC
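Agonist mode: compounds and dopamine controls were applied to plated cells for 90 min at 37 degrees C after an overnight attachment at 1500 cells/well. Luminescent read-out followed 30 - 60 minutes at room temperature with DiscoveRx detection reagent.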
KB-V1 cytotox – kills drug-selected multidrug resistant KB-V1 cells. KB-V1 MDR cells viability, CellTiter-Glo, 72 h. Potency, µM (series often up to 46.1 µM), usual class: cytotoxic. 400,000 compounds, 3.4% hits; further: potency means the concentration at half of the fitted maximal effect; on the % scale 0 is the no-effect control and ±100 the full control effect; nearly all actives have a fitted effect of over 60% in size
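Luminescent ATP read-out (CellTiter-Glo, 10 min) measures survival of drug-selected KB-V1 MDR cells after 72 h, 37 degrees C compound exposure. Medium: phenol-red-free DMEM, 10% FBS. Values from fitted concentration-response curves.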
SW480 rerep – DNA re-replication induction in SW480 cells. Potency, µM (top dose mostly 46.1 µM), for the others: top-dose re-replication activation, most hits filed as activators. SW480 DNA re-replication, Hoechst DNA content imaging, 48 h. AID 624297. 340,000 compounds, 1.8% hits; further: potency means the concentration at half of the fitted maximal effect; % of control where 0% means no effect; nearly all actives have a fitted effect of over 55% in size
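Image-based read-out: total Hoechst fluorescence of nuclei (405 nm excitation, 500-530 nm emission), with hits raising the fraction of high-intensity nuclei. SW480 colon cells incubated 48 hr with compounds at 37 C.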
DRD3 antagonist – D3 dopamine receptor (human) antagonism; P35462; max response, negative = inhibition, %; 360,000 compounds, 2.5% hits; D3R cells, DiscoveRx beta-arrestin luminescence, antagonist mode; hits give low values; in the data active means max response below about -50%; inconclusive means no clear call, values can overlap the other calls; further: on the % scale 0 is the no-effect control and ±100 the full control effect
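Cells plated overnight at 1500 cells/well, then exposed to library compounds with dopamine controls for 90 minutes at 37 degrees C. DiscoveRx reagent added for 30–60 minutes at room temperature; luminescence read, quantitative HTS format.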
KB-3-1 cytotox – kills parental KB-3-1 adenocarcinoma cells; KB-3-1 viability, CellTiter-Glo ATP luminescence, 72 h; Potency, µM (doses to about 46.1 µM), usual class: cytotoxic; 400,000 compounds, 1.4% hits; AID 1347075; further: potency means the concentration at half of the fitted maximal effect; on the % scale 0 is the no-effect control and ±100 the full control effect; nearly all actives have a fitted effect of over 60% in size
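Parental KB-3-1 adenocarcinoma cells in phenol-red-free DMEM with 10% FBS were pin-treated with compounds at several concentrations, incubated 72 h at 37 °C, and viability read by CellTiter-Glo luminescence; concentration-effect curves were fitted after normalization.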
* marks the source's active call; other numbers are inactive results; i = inactive; ? = inconclusive; nt = no result shown; ! = repeats disagree; [ ] = dose if it differs, or a comment. Unless noted, the call rests on the fitted dose curve; in most records, active means well fitted curve in the direction sought with a large enough effect; inconclusive means small, poorly fitted or top-dose-only effect, or another doubt; inactive means no such curve, though single readings can be large; an effect the other way counts as inactive or inconclusive.

SMILES	MCF10A rereplic	DRD3 agonist	KB-V1 cytotox	SW480 rerep	DRD3 antagonist	KB-3-1 cytotox
CCCN(CC(=O)Nc1ccccc1C)C(=O)COc1c(Cl)cccc1Cl	3.6%	-5.5	5.8µM*	5.0%	20.5	i
O=C1C=C(c2ccc3ncccc3c2)C[C@@H](c2ccc(Cl)cc2)C1	23.1µM*	0.0	?	8.2%	-7.1	?
CC(C)c1ccc(NC(=O)CCn2c(=O)c3cccn3c3ccccc32)cc1	nt	-2.3	nt	nt	nt	nt
CCCc1cc(=O)oc2c(CN3CCN(C)CC3)c(O)ccc12	?	32.3*	i	-8.8%	5.0	i
CC(=NNC(=S)N1CCCCCC1)c1cccc2cccnc12	6.51µM*	-13.0	3.66µM*	?	-70.5*	?
CN1CCN(S(=O)(=O)c2ccc(NC(=O)c3ccccc3Cl)cc2)CC1	-21.0%	-2.8	i	1.7%	4.2	i
CCOC(=O)c1ccc2nc(NC(=O)c3cccs3)sc2c1	?	-2.2	i	7.0%	?	i
COC(=O)Cc1c(C)c2ccc3c(c2oc1=O)CN(Cc1ccc(Cl)cc1)CO3	nt	-3.8	i	nt	nt	i
Cc1ccc(C(=O)Nc2ncc(Cc3ccc(SC(F)F)cc3)s2)cc1	?	2.2	1.03µM*	0.731µM*	5.4	?
COc1ccc(CCNC(=O)c2ccc3c(c2)CCN3S(=O)(=O)c2ccc(C)cc2)cc1	nt	5.7	?	nt	nt	i
Cc1cc(Sc2nnc(/N=C/N(C)C)s2)c2ccccc2n1	9.2µM*	-10.5	i	?	-15.6	?
CC(=O)O[C@@H]1C(=O)O[C@@H]2[C@H]1OC(=O)[C@@H]2OC(C)=O	nt	4.1	nt	nt	nt	nt
Cn1c(=O)c2c(ncn2CCCc2ccccc2)n(C)c1=O	-0.2%	4.9	14.6µM*	-8.7%	21.2	?
CCOC(=O)c1c(NC(=O)CN2C(=O)NC(C)(c3ccccc3)C2=O)sc(C)c1C (configuration not stated)	10.3µM*	1.8	16.4µM*	?	1.7	16.4µM*
COc1ccc(CCNC(=O)CSCc2ccc(C)cc2)cc1OC	-6.2%	2.3	20.6µM*	-5.0%	0.1	i
COc1ccc(-c2noc3c2-c2nc(-c4cccc(C)c4)sc2CC3)cc1	-7.2%	59.5*	i	-10.9%	45.0	i
COc1cccc(-c2noc(C3CCCN(S(=O)(=O)c4cccc(Cl)c4C)C3)n2)c1 (configuration not stated)	24.6%	0.7	14.6µM*	2.6%	?	i
COc1nc(OC)nc(N2CCCCCC2)n1	20.6µM*	8.9	i	-1.7%	9.9	i
Cn1c(=O)c(C(=O)NCCCc2ccccc2)c(O)c2ccccc21	9.3%	1.8	i	-5.3%	33.1	i
O=S(=O)(Nc1nccs1)c1ccc(F)cc1	2.31µM*	-3.4	i	15.8%	-15.5	i
Cc1cccc2cc(CN(C(=S)NCC(C)C)C3CCCC3)c(=O)[nH]c12	5.2%	-6.4	?	1.5%	-3.4	i
CC1CN(c2ccc(C(F)(F)F)cc2[N+](=O)[O-])CCN1S(C)(=O)=O (configuration not stated)	-2.9%	6.6	i	1.8%	?	i
CCn1c(SCC(=O)c2ccc(C)cc2)nnc1-c1ccoc1C	3.2%	7.5	i	-6.3%	-14.3	i
COc1ccc2nc(NC(=O)CSc3nccc(C)n3)sc2c1	13.6%	-4.4	23.1µM*	-4.2%	24.3	i
COc1ccccc1NC(=O)Nc1ccnn1C1CCCCC1	-1.4%	2.0	i	-4.4%	7.0	i
SMILES	MCF10A rereplic	DRD3 agonist	KB-V1 cytotox	SW480 rerep	DRD3 antagonist	KB-3-1 cytotox
Cc1ccc(-c2nn(-c3ccccc3)cc2C2CC(c3cccs3)=NN2C(=O)CCC(=O)O)cc1 (configuration not stated)	7.9%	5.3	i	-8.8%	12.0	i
Cc1cccc(NC(=O)CSc2nc3c(sc4ccccc43)c(=O)n2CCCC(=O)NC2CCCC2)c1	nt	-3.9	nt	nt	nt	nt
Cc1nn(-c2ccccc2)c(NC(=O)c2cccs2)c(-c2ccccc2Cl)c1=O	1.0%	-6.7	i	?	-59.2*	i
CCCCCCSc1ccc([C@@H]2[C@H]3C(=O)N(C)C(=O)[C@H]3[C@]3(C(=O)OC)CCCCN23)cc1OC	14.6µM*	1.3	i	-0.1%	78.3	i
CN(CC(=O)NC(=O)NCc1ccco1)Cc1nc2ccccc2c(=O)[nH]1	?	-20.0	i	5.17µM*	-11.3	i
COc1ccc(NC(=O)C2C3C=CC4(O3)C2C(=O)N(CCN2CCCCC2)C4C(=O)NC2CCCC(C)C2C)cc1 (configuration not stated)	?	-4.8	i	25.9µM*	-10.4	i
Cc1ccc(NC(=O)c2sc3nc(-c4ccncc4)ccc3c2N)cc1	nt	2.8	i	nt	nt	i
Nc1[nH]c(C(=O)c2ccccc2)c(-c2ccncc2)c1C(=O)NC1CC1	nt	-9.3	i	nt	0.0	i
CCOC(=O)c1cc(S(=O)(=O)Nc2cc(C)c(Cl)cc2OC)[nH]n1	nt	-5.1	i	nt	nt	i
COc1cc(OC)c(NC(=O)N2CCc3cc(S(=O)(=O)N4CCC(C)CC4)ccc32)cc1Cl	nt	7.0	nt	nt	nt	nt
O=C(NC(CO)(CO)CO)c1coc(=O)c(Br)c1	3.26µM*	0.2	i	7.31µM*	18.6	i
COC(=O)c1cc(S(=O)(=O)NCC2CCN(Cc3cccc(F)c3)CC2)cn1C	1.0%	-13.3	i	12.7%	?	i
COc1ccc(-c2cc(NC=O)c3ncc(-c4ccc(OC)c(OC)c4)n3c2)c(OC)c1	nt	-9.1	1.16µM*	nt	-22.8	0.651µM*
CC1CCOC2(O1)C(=O)N(CN1CCN(c3cccc(Cl)c3)CC1)c1ccccc12 (configuration not stated)	0.6%	-15.2	i	-1.7%	-57.5*	i
O=C(COC(=O)c1c2c(nc3ccccc13)CCN(Cc1ccccc1)C2)Nc1c(F)cccc1F	?	16.2	18.4µM*	-1.2%	35.1	i
COc1ccc2c(c1)c1c(c(=O)n(Cc3ccccc3)c(=O)n1CC(=O)Nc1ccc(C)cc1C)n2C	nt	0.9	i	nt	nt	i
CCn1c(CN2CCOCC2)nc2cc(NC(=O)c3ccc([N+](=O)[O-])cc3)ccc21	nt	-12.8	?	nt	nt	16.4µM*
